About 3,200 (25%) of roughly 13,000 compounds showed an effect of 50% or more. Some of the results follow.
System: P. falciparum stage V gametocytes
Set-up: BacTiter-Glo ATP luminescence viability of purified stage V gametocytes in 384-well plates, per cent inhibition versus DMSO
Conditions: 48 h, 5 µM; inhibitor

Compared with NC(=O)c1cccc(C(=O)Nc2cccc(-c3ccc(-c4nc5ccc(C(F)(F)F)cc5[nH]4)cc3)c2)c1 [TCMDC-132202], CC(=O)Nc1cccc(Nc2nccc(-c3c(-c4cccc(NC(=O)c5c(F)cccc5F)c4)nn4ncccc34)n2)c1 [TCMDC-135548] is higher in “% Inhibition” value: -50.53% for the first, -25.11% for the second.

First: COc1ccc(S(=O)(=O)N(CC(=O)NN=C(C)c2cccs2)c2cc(C)cc(C)c2)cc1OC [TCMDC-125737]
Second: CCS(=O)(=O)c1ccc(OC)c(Nc2nccc(-c3c(-c4cccc(NC(=O)c5c(F)cccc5F)c4)nn4ncccc34)n2)c1 [TCMDC-135682]
The “% Inhibition” value of the first is lower: 0.7472% for the first, 81.78% for the second.

Going from COc1ccccc1NS(=O)(=O)c1cc(C(=O)Nc2ccc(N3CCOCC3)c(S(=O)(=O)Nc3ccccc3Cl)c2)ccc1Cl [TCMDC-125591] to CS(=O)(=O)N1CC2(CCN(CCC(NC(=O)/C=C/c3ccccc3)c3ccc(Cl)c(Cl)c3)CC2)c2ccccc21 (stereo not shown) [TCMDC-141763], the “% Inhibition” value falls from 13% to 8.889%.

Going from Cc1cc(-c2ccc(NC(=O)N3CCc4cc(Br)c(N5CCN(C)CC5)cc43)cc2)cc(C)n1 [TCMDC-139279] to CCCN1CCCN(Cc2cccc(NC(=O)c3ccc(-c4ccccc4)cc3)c2)CC1 [TCMDC-141843], the “% Inhibition” value falls from 26.15% to -30.15%.

First: CCCN1CCC=C(c2cccc(Nc3nccc(Nc4cc(OC)ccc4C)n3)c2)C1 [TCMDC-138668]
Second: COCCOc1ccc(Nc2nccc(-c3c(-c4cccc(NC(=O)c5c(F)cccc5F)c4)nn4ccccc34)n2)cc1F [TCMDC-135995]
The “% Inhibition” value of the first is higher: 37.96% for the first, 27.09% for the second.

First: O=C(Nc1cccc(-c2nn3ncccc3c2-c2ccnc(Nc3ccccc3)n2)c1)c1c(F)cccc1F [TCMDC-134631]
Second: O=C(Nc1cccc(-c2nn3ncccc3c2-c2ccnc(Nc3cccnc3)n2)c1)c1c(F)cccc1F [TCMDC-135635]
The “% Inhibition” value of the first is lower: -2.939% for the first, 0.1379% for the second.

Going from CCN(CC)CCCOc1ccc(Nc2nccc(-c3c(-c4cccc(NC(=O)c5c(F)cccc5F)c4)nn4ccccc34)n2)cc1F [TCMDC-135920] to COCCOc1ccc(Nc2nccc(-c3c(-c4cccc(NC(=O)c5c(F)cccc5F)c4)nn4ccccc34)n2)cc1Cl [TCMDC-135955], the “% Inhibition” value falls from 94.91% to -12.66%.

Going from CS(=O)(=O)Cc1ccc(Nc2nccc(-c3c(-c4cccc(NC(=O)c5c(F)cccc5F)c4)nn4ncccc34)n2)cc1 [TCMDC-135681] to CS(=O)(=O)Cc1ccc(Nc2nccc(-c3c(-c4cccc(NC(=O)c5c(F)cccc5F)c4)nn4ccccc34)n2)cc1 [TCMDC-135669], the “% Inhibition” value falls from 52.9% to -24.51%.

Reference: PMC4552634, “A New Set of Chemical Starting Points with Plasmodium falciparum Transmission-Blocking Potential for Antimalarial Drug Discovery” (PLoS ONE, 2015)
